A selection: hits, their analogues and other compounds. The true share with any hit is near 5.7%.
KB-V1 MDR tox: KB-V1 MDR subline cytotoxicity; Potency, µM (titrated, usually from 46.1 µM), usual class: cytotoxic; 3.4% of 400,000 active; KB-V1 MDR cells viability, CellTiter-Glo, 72 h; also: nearly all actives have a fitted effect of over 60% in size
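In this primary screen, KB-V1 cells overexpressing P-gp are incubated with library compounds (lowest to highest concentration) for 72 h at 37 degrees C before a luminescent ATP viability read.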
HT1080 IDH1KD tx: HT-1080 IDH1 knockdown cell toxicity (counter line) | HT-1080 IDH1 knockdown viability, ATP luminescence, 48 h | Potency, µM (top dose mostly 46.1 µM), actives largely listed as cytotoxic | 2% of 360,000 active
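HT-1080-IDH1KD cells (IDH1 knocked down), 750/well in RPMI with 5% FBS, treated with compound 48 h at 37 degrees C. Viability by CellTiter-Glo luminescence, normalised to DMSO and no-cell wells; concentration-response curves classed.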
KB-3-1 cytotox: kills parental KB-3-1 adenocarcinoma cells; KB-3-1 viability, CellTiter-Glo ATP luminescence, 72 h; 1.4% of 400,000 active; Potency, µM (top dose mostly 46.1 µM), hits mostly cytotoxic; also: nearly all actives have a fitted effect of over 60% in size
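Viability of parental KB-3-1 cells, measured by CellTiter-Glo luminescence, followed a 72 h incubation at 37 °C with pinned compounds in phenol-red-free DMEM containing 10% FBS.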
HT1080NT lethal: kills 2HG-producing HT-1080-NT fibrosarcoma cells; HT-1080-NT fibrosarcoma viability, CellTiter-Glo ATP luminescence, 48 h; Potency, µM (top dose mostly 46.1 µM), actives largely listed as cytotoxic; 1.6% of 360,000 active; AID 686970;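 also: NT is the 2HG producing partner of a matched IDH1 knockdown line; nearly all actives have a fitted effect of over 55% in size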
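Compounds were tested in concentration-response format on HT-1080-NT cells for 48 hours at 37 degrees C. Cell viability came from CellTiter-Glo luminescence; curves were classified by r2, response magnitude and activity.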
Each line names hits and unclear results; the compound was inactive in the other large screens; ! = a repeat was not active. Calls follow the shape of the dose curve; as a rule, active = well fitted curve in the direction sought with a large enough effect; inconclusive = small, poorly fitted or top-dose-only effect, or another doubt; inactive = no such curve, though single readings can be large; an effect the other way counts as inactive or inconclusive.

Clc1ccc(-n2nnnc2-c2cnc3ccccc3c2-c2ccccc2)cc1	KB-V1 MDR tox 16µM, HT1080 IDH1KD tx inconclusive, HT1080NT lethal inconclusive
COc1ccc(N2CCN(Cc3nc4c(c(=O)n(C)c(=O)n4C)n3C(C)C)CC2)cc1	KB-3-1 cytotox 16µM (no result: HT1080 IDH1KD tx, HT1080NT lethal)
CCCNC(=O)c1ccc2c(=O)c(O)c(-c3cccc(Br)c3)[nH]c2c1	HT1080 IDH1KD tx inconclusive, KB-3-1 cytotox 11.6µM
CNS(=O)(=O)c1cccc(C(=O)OCC(=O)N(Cc2ccccc2)C(C)(C)C)c1	none
Cc1ccccc1C(=O)N1CCN(c2ccc(NC(=O)c3ccc4c(c3)OCCO4)cc2)CC1	KB-V1 MDR tox 8.2µM, KB-3-1 cytotox inconclusive, HT1080NT lethal inconclusive
Cc1cccc(C)c1NC(=O)CN1CCN(C(=O)CNC(=O)c2ccc(-c3ccccc3)cc2)CC1	KB-V1 MDR tox 18µM, HT1080 IDH1KD tx inconclusive, KB-3-1 cytotox inconclusive
CC(=NCCc1c(C)[nH]c2ccc(OC(F)(F)F)cc12)C1=C(O)CC(c2ccccc2)CC1=O (configuration not stated)	KB-V1 MDR tox inconclusive, HT1080 IDH1KD tx inconclusive, KB-3-1 cytotox 4.61µM, HT1080NT lethal inconclusive
COc1ccc2oc(-c3ccncc3)cc(=O)c2c1	KB-V1 MDR tox 3.7µM, KB-3-1 cytotox inconclusive
COc1cc(NC2=Nc3cccc4cccc2c34)cc(OC)c1OC	KB-V1 MDR tox 2.6µM, HT1080 IDH1KD tx inconclusive, HT1080NT lethal inconclusive
CCOC(=O)N1CCC(n2c(SCC(=O)NCc3ccco3)nc3ccsc3c2=O)CC1	KB-V1 MDR tox 2.1µM, KB-3-1 cytotox inconclusive
CN(C)CCNc1ncnc2c1sc1nc(-c3ccccc3)c3c(c12)CCCC3	KB-V1 MDR tox inconclusive, HT1080 IDH1KD tx 18µM, HT1080NT lethal 10µM
NC(=S)n1[nH]c(-c2ccc([N+](=O)[O-])cc2)c(N=Nc2ccccc2[N+](=O)[O-])c1=O	none
CCOC(=O)C(=Cc1cc(=O)c(OC)co1)C(=O)OCC	KB-V1 MDR tox inconclusive, HT1080 IDH1KD tx 18.4µM, KB-3-1 cytotox 4.61µM, HT1080NT lethal 11.6µM
CCN(Cc1ccccc1)C(c1cc2cc(C)cc(C)c2[nH]c1=O)c1nnnn1CCOC (configuration not stated)	none
Cc1cnccc1/C=C/c1ccc(N)cc1	none (no result: HT1080 IDH1KD tx, HT1080NT lethal)
CC(=O)Nc1ccc(CN2CCc3c([nH]c4ccccc34)C2c2ccccn2)cc1 (configuration not stated)	KB-V1 MDR tox inconclusive, HT1080 IDH1KD tx 18.4µM, KB-3-1 cytotox inconclusive, HT1080NT lethal 23.1µM
Cn1c(=O)c2c(nc(CN3CCN(c4ccccc4)CC3)n2Cc2c(F)cccc2Cl)n(C)c1=O	KB-V1 MDR tox inconclusive
CN(C)/C=C1/N=C(c2ccccc2)OC1=O	none
COc1ccc(CN(C)C(=O)c2cc(-c3ccccc3)nc3ccc(C)cc23)c(OC)c1	KB-V1 MDR tox inconclusive, HT1080 IDH1KD tx inconclusive, KB-3-1 cytotox 18.4µM, HT1080NT lethal inconclusive
COC(=O)C(NNc1ccc(F)cc1)(NC(=O)c1ccccc1)C(F)(F)F (configuration not stated)	KB-V1 MDR tox 18.4µM
O=C(OCC1CCCO1)c1ccc2c(c1)N(Cc1ccccc1F)C(=O)c1ccccc1S2(=O)=O (configuration not stated)	none (no result: HT1080 IDH1KD tx, HT1080NT lethal)
CC(C)Cc1cc(CN2CCC(CO)(Cc3cccc(C(F)(F)F)c3)CC2)[nH]n1	HT1080 IDH1KD tx inconclusive, KB-3-1 cytotox inconclusive, HT1080NT lethal inconclusive
O=C(Cn1ncc(Cl)c(Cl)c1=O)N1CCN(Cc2ccccc2)CC1	HT1080 IDH1KD tx inconclusive, KB-3-1 cytotox inconclusive, HT1080NT lethal inconclusive
COc1ccc(C(=O)NC(Nc2ccc(C)cc2)C(Cl)(Cl)Cl)cc1 (configuration not stated)	KB-V1 MDR tox 14.6µM, HT1080 IDH1KD tx inconclusive, KB-3-1 cytotox inconclusive
COc1cc(OC)c(NC(=O)Cn2c(=O)cc(C(F)(F)F)c3c(C)nn(C)c32)cc1Cl	none (no result: HT1080 IDH1KD tx, HT1080NT lethal)
CS(=O)(=O)N(CC(=O)NCCSC1CCCCC1)c1cccc(F)c1	KB-V1 MDR tox 15µM
COc1cc(OC)c(NS(=O)(=O)c2ccc(Cl)c(C(=O)OC(C)C(=O)N3CCCC3)c2)cc1Cl (configuration not stated)	KB-V1 MDR tox 2.3µM, HT1080 IDH1KD tx inconclusive, KB-3-1 cytotox 16µM
COc1ccc(NC(NC(=O)c2ccc(OC)cc2)C(Cl)(Cl)Cl)cc1 (configuration not stated)	KB-V1 MDR tox inconclusive
Cc1cc(N(C)C)c(C)cc1/C=C/c1ccnc2ccccc12	KB-V1 MDR tox 6.51µM, KB-3-1 cytotox 2.91µM (no result: HT1080 IDH1KD tx, HT1080NT lethal)
Cc1cccc(NC(=S)NNC(=O)c2ccccc2OC(F)F)c1	KB-V1 MDR tox 16.4µM, KB-3-1 cytotox inconclusive
CC(C)CC1N=C2c3ccccc3N=C(SCC(=O)NCCc3ccc(Cl)cc3)N2C1=O (configuration not stated)	none (no result: HT1080 IDH1KD tx, HT1080NT lethal)
O=C(CSc1nc(-c2ccccc2)nc2c1Cc1ccccc1O2)N1CCCCC1	none (no result: HT1080 IDH1KD tx, HT1080NT lethal)
CCn1c(C)cc(C(=O)CSc2nnnn2C2CCCC2)c1C	KB-V1 MDR tox 9.2µM
Cc1ccc(C)c(OCC(=O)Nc2ccc3c(c2)OCO3)c1C	KB-V1 MDR tox inconclusive, KB-3-1 cytotox 8.2µM
COC(=O)C1=C(C)NC(=O)CC1c1ccccc1F (configuration not stated)	none
CN1CCc2c(c3ccccc3n2Cc2ccccc2)C1	KB-V1 MDR tox inconclusive, HT1080 IDH1KD tx 16µM!, KB-3-1 cytotox inconclusive, HT1080NT lethal inconclusive
O=C(COc1cccc(NC(=O)c2cccs2)c1)c1ccc(F)cc1	KB-V1 MDR tox 7.3µM
O=C(ONC1=NCCCCC1)c1ccc(Cl)cc1	HT1080 IDH1KD tx 23µM, HT1080NT lethal 16µM
Fc1cc(Br)ccc1NC(=S)Nc1ccccc1	KB-V1 MDR tox 15µM, KB-3-1 cytotox inconclusive
O=C(NCC(F)(F)F)c1cc2c(c(-c3cccc(-c4ccccc4F)c3)n1)[C@@H](CCO)N(C(=O)CC1CC1)C2	KB-V1 MDR tox inconclusive, HT1080 IDH1KD tx 20.6µM, KB-3-1 cytotox inconclusive, HT1080NT lethal inconclusive
CCC/C(O)=C1\C(=O)CC(c2ccccc2)CC1=NCCc1c(C)[nH]c2ccccc12 (configuration not stated)	none
Cc1occc1C(=O)N/N=C/c1ccc(OCc2ccccc2)cc1	none
O=C(NCc1ccccc1F)C1CCCN(C(=O)NC2CCCCC2)C1 (configuration not stated)	KB-V1 MDR tox 21µM
Cc1ccc(-n2nc3c(N4CCC(C(=O)NCc5ccccc5C)CC4)nnc(C)c3c2C)cc1	KB-V1 MDR tox inconclusive, HT1080 IDH1KD tx 8.2µM, KB-3-1 cytotox inconclusive, HT1080NT lethal 7.31µM
O=C(Cn1ncc(Cl)c(Cl)c1=O)N1CCOCC1	HT1080 IDH1KD tx 13µM, KB-3-1 cytotox inconclusive, HT1080NT lethal 11.6µM
COc1ccccc1CN1CCNC(=O)C1=O	none (no result: HT1080 IDH1KD tx, HT1080NT lethal)
CCOc1ccc(NC(=O)/C=C/c2ccccc2)c([N+](=O)[O-])c1	KB-V1 MDR tox inconclusive, KB-3-1 cytotox inconclusive
CCn1c2ccccc2c2cc(NC(=O)c3cc(OC)cc(OC)c3)ccc21	KB-V1 MDR tox 2.31µM, HT1080 IDH1KD tx 1.46µM, KB-3-1 cytotox inconclusive, HT1080NT lethal 1.3µM
O=C1c2ccccc2C(=O)N1CCc1csc(-c2cccc(F)c2)n1	KB-V1 MDR tox 16µM
COc1ccc(C2CC(=O)c3cc(-c4nc(-c5cccc([N+](=O)[O-])c5)cs4)c(=O)n(-c4ccccc4C)c3C2)cc1 (configuration not stated)	KB-V1 MDR tox inconclusive (no result: HT1080 IDH1KD tx, HT1080NT lethal)
COc1ccc(NC(=O)c2ccc(F)cc2)cc1S(=O)(=O)Nc1cc(C)ccc1Br	KB-V1 MDR tox 4.61µM, HT1080 IDH1KD tx inconclusive, KB-3-1 cytotox inconclusive, HT1080NT lethal inconclusive
O=C(/C=C/c1ccc(C(F)(F)F)cc1)Nc1cccc([S+](=O)([O-])Nc2ccccc2F)c1	none (no result: HT1080 IDH1KD tx, HT1080NT lethal)
c1ccc(C2c3[nH]c4ccccc4c3CCN2Cc2cccn2-c2ccccn2)nc1 (configuration not stated)	none
